Measurements: PubChem BioAssay AID1220 (Sanford-Burnham Center for Chemical Genomics, 2008)
Among all 190,000 compounds or so, about 1,300 (0.68%) were called active. Cut-off read from the data, not from the text of the source: active = inhibition above about 50%; inactive = the rest. This excerpt belongs to a sample that is enriched for actives.

target: Mannose-6-phosphate isomerase (Homo sapiens) (UniProt P34949); assay: MPI inhibition at elevated mannose 6-phosphate – biochemical, fluorescence intensity, high mannose 6-phosphate, primary screen (AID 1220); conditions: recombinant PMI enzyme, coupled fluorescence intensity; at 20 µM; stronger effect = higher value
Sequence (P34949 whole entry, looked up): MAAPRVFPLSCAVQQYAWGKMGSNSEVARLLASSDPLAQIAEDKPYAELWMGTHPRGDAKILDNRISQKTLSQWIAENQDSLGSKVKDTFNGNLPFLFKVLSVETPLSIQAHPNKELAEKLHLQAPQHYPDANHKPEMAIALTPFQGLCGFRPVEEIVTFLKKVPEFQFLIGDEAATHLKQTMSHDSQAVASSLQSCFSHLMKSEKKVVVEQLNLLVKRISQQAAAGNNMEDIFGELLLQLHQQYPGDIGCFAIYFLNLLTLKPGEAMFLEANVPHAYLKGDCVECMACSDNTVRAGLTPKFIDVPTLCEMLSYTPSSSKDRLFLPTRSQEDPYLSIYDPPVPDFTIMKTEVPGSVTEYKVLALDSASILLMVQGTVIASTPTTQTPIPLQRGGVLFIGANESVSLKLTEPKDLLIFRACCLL

inhibition, active:
O=C(NCc1ccccc1)C1=C[C@H](c2csc3ccccc23)C[C@H](OCCCCO)O1 53.9%
Cc1ccc(OCCOCCn2cnc3ccccc3c2=O)c([N+](=O)[O-])c1 52.1%
COc1ccc(S(=O)(=O)Nc2cc(Sc3ncn[nH]3)c(O)c3ccccc23)cc1 72.4%
C#Cc1ccc([C@@H]2C=C(C(=O)NCc3ccccc3)O[C@H](OCc3ccc(CO)cc3)C2)cc1 50.8%
CC1=CC(=O)C(C(C)C)=CC1=NC(=O)c1ccc(C)cc1 79%
CCOC(=O)c1cc2c(ccn2C)n1Cc1ccc(Cl)cc1 52.4%
COc1ccc(C(=O)/C=C/c2cc(OC)c(O)c(OC)c2)c(F)c1 62.9%
COc1cc(C(=O)O/N=C2\C=CC(=O)C=C2C)cc(OC)c1OC 64.7%
Cc1ccccc1N=Cc1cc2c(cc1O)OC(N)=C(C#N)C2c1ccccc1 (stereo not given) 55%
Cc1ccc(O)c(N=Cc2cc(Cc3ccccc3)cc([N+](=O)[O-])c2O)c1 63.3%
Cc1ccc(S(=O)(=O)/N=C2/C=C(Sc3ncn[nH]3)C(=O)c3ccccc32)c(C)c1 92.7%
COc1cc(CN2CCN(Cc3ccc(C)cc3)CC2)c([N+](=O)[O-])cc1OC 61.5%
CCCCCOC(=O)CSc1nc2c(c(=O)[nH]c(=O)n2C)n1CCc1ccccc1 107%
CCN(CC)c1ccc(N=Cc2c(C)[nH]c3ccccc23)cc1 69.7%
COc1ccc(-n2c(N)c(C#N)c3ccc([N+](=O)[O-])cc3c2=O)cc1 52.3%
COc1cc(N2CCCC2)c(OC)cc1/C=C(/C#N)c1ccc(F)cc1 54.8%
Cc1cc(C(=O)COc2cccnc2[N+](=O)[O-])c(C)n1Cc1cccs1 64.4%
Cc1cccc(/C=N/NC(=O)CNc2cccc3ccccc23)n1 61.8%

inhibition, inactive:
O=C(O)Cc1cn(Cc2ccc(F)cc2)c2ccccc12 -9.7%
CN(C)c1ccc(N/C=C/C(=O)C(C)(C)C)cc1 12.9%
CC(Sc1nnc(NC2CCCCC2)s1)C(=O)Nc1ccc2c(c1)C(=O)c1ccccc1C2=O (stereo not given) -14.7%
Oc1c(Cl)cc(Cl)cc1/C=N/Nc1ncc(Br)cn1 -22.9%
CCCCCn1c(CN2CC(C)OC(C)C2)nc2c1c(=O)n(C)c(=O)n2C (stereo not given) 8.9%
CCOC(=O)/C(C#N)=C1/SC(CC)C(=O)N1c1ccc(C)cc1 (stereo not given) -25%
c1ccc(N2CCN(c3nc4ccccc4n4cnnc34)CC2)cc1 10%
Cc1cc(C)n(C(=O)CSc2nnc(SCC(=O)n3nc(C)cc3C)s2)n1 -11.7%
CCOC(=O)c1c(NC(=O)CN2CCCc3ccccc32)sc(C)c1CC 7.2%
COCC(=O)N/N=C/c1c(C)[nH]n(-c2ccccc2)c1=O -4.5%
Cc1ccc2cccc(Oc3ccc([N+](=O)[O-])cc3[N+](=O)[O-])c2n1 23.3%
COc1ccc(/C=N/NC(=O)c2nn(-c3ccc(C)c(C)c3)c(=O)c3ccccc23)cc1 22.6%
Cn1cc(S(=O)(=O)CC(=O)Nc2ccc3c(c2)OCO3)c2ccccc21 25.7%
CCOc1cc(N2CCOCC2)c(OCC)cc1NC(=O)c1ccc(C)cc1 27.3%
Cc1ccc(S(=O)(=O)Oc2ccc(C)cc2/C=N/N=C2\NC(=O)C(C)S2)cc1 (stereo not given) 8.8%
COc1cc(NC(=O)COC(=O)C2CC2)c(C)cc1[N+](=O)[O-] -8%
O=C(c1nc2ncccn2n1)N1CCN(c2ccc(F)cc2)CC1 15%
COc1ccc(CNS(=O)(=O)NCc2ccc(C)cc2)cc1 -7.2%
CN1C(=O)c2ccccc2N(C)C1c1cccs1 (stereo not given) 10%
COc1cc(OC)c(OC)cc1CN1CCN(Cc2ccc(SC)cc2)CC1 10.2%
O=C(NC(=S)Nc1ccccc1N1CCOCC1)c1sc2ccccc2c1Cl 7.5%
Cc1ccc(OCC(=O)c2cc(C)c(C)cc2C)c([N+](=O)[O-])n1 4.2%
CC1SC(c2ccc(Cl)cc2)NC1=O (stereo not given) 7.4%
COc1ccc(-n2c(SCC(=O)Nc3nccs3)nc3c(c2=O)SCC3)cc1 11.9%
CN(C)c1ccc(/C=C/C=N/Nc2nc(N3CCOCC3)nc(N3CCOCC3)n2)cc1 8.9%
COc1cc(CN2CCC(C(=O)NC3CCCC3)CC2)cc(Br)c1O 14.6%
CC1=C(C#N)C(=O)NC(=O)/C1=C/c1ccc(-c2ccc(S(N)(=O)=O)cc2)o1 18.1%
O=C(NC(=S)Nc1nc(-c2ccc(Cl)cc2)cs1)c1cccs1 -11.6%
Cc1ccc2[nH]c3c(c2c1)CCC3=O 15.5%
CCOC(=O)N1CCC(c2nc(C)sc2C(=O)O)CC1 1.2%
CCOC(=O)C1CCN(C(=O)Nc2ccc3nccnc3c2)CC1 49.9%
CC(/C=N/NC(=O)c1cc(-c2ccncc2)nc2ccccc12)=C\c1ccco1 11.8%
CC(=C1C2C=CC1C1C(=O)NC(=O)C21)c1ccccc1 (stereo not given) 3.8%
CCN(CC)CCOC(=O)c1ccc(NC(=O)CNC(=O)C2CCCCC2)cc1 -12.4%
CCOC(=O)/C(C#N)=C\c1ccc(OC)c(OC)c1 -3.6%
COc1cc(N=c2ssnc2Cl)cc(OC)c1 27.3%
Cc1ccc(OCCN(C)C(=O)CC2C(=O)NCCN2CC(C)(C)C)cc1 (stereo not given) 41.2%
CC(C)(C)C1CCc2c(sc(NC(=O)CSc3nnc(-c4ccccc4)o3)c2C#N)C1 (stereo not given) 15.1%
C/C(CCc1ccco1)=N/NC(=O)CCC(=O)Nc1ccc(Br)cc1 7.1%
COc1ccccc1-n1cnnc1SCC(=O)N1CCN(S(=O)(=O)c2ccccc2)CC1 4.9%
O=C(Cc1c(F)cccc1Cl)N1CCOCC1 -13.4%
Cc1c2cnn(-c3ccccc3)c(=O)c2c(C)n1CCCC(=O)N1CCN(c2ncccn2)CC1 -2.5%
COCc1cc(CN2CCCC2)c(O)c2ncccc12 35.4%
CCOC(=O)c1c(NC(=O)CSc2nnc(CNC(=O)c3ccco3)n2C)sc2c1CCC2 4.5%
c1ccc(CC2CCN(C3=Nc4cccc5cccc3c45)CC2)cc1 10.8%
CCOC(=O)c1c(C)oc2c(CC(=O)c3ccccc3)c(Cl)c(O)c(O)c12 8.9%
S=C(Nc1ccc2nc(-c3ccccn3)c(-c3ccccn3)nc2c1)N1CCOCC1 -7.8%
COc1ccc(-c2cc(C(=O)Nc3cc(C)on3)no2)cc1 -3.1%
Cc1ccc(C)c(N2CCN(C(=O)CNS(=O)(=O)c3cccs3)CC2)c1 -4.9%
COc1ccc(NC(=S)NCCN2CCOCC2)cc1 -3.1%
CC(=Nc1ccccc1C)C1=C(O)CSC1=O -8.7%
Cn1cc(Br)c(C(=O)NN2C(=O)C3C4C=CC(C5CC45)C3C2=O)n1 (stereo not given) 2.3%
CN(CCO)c1cc(N2CCCCC2)c2nonc2c1[N+](=O)[O-] 42.4%
O=[N+]([O-])c1cccc(-c2ccc(C(=S)N3CCOCC3)o2)c1 47%
O=C(/C=C\c1ccco1)Oc1cccc2cccnc12 34.3%
COc1ccc([N+](=O)[O-])cc1COc1ccc2c(-c3ccccc3)cc(=O)oc2c1 -4.2%
O=C(Cc1cccc2ccccc12)NCCOc1ccccc1F 23.4%
CCOC(=O)Cn1cc(/C=C/[N+](=O)[O-])c2ccccc21 8.7%
O=c1c2c(nc3n1CCCCC3)-c1ccccc1CC21CCCCC1 1.4%
CCOC(=O)c1cccc(NC(=O)CCc2ccccc2)c1 -0.6%
CCN(CC)c1ccc(/C=N/NC(=S)NC)c(O)c1 21.9%
CN(C)N1C(N)=C(C#N)C(c2cccs2)C2=C1CCCC2=O (stereo not given) 33.2%
CCOC(=O)C1=C(c2ccccc2)NC(SC)=C(C#N)C1c1cccnc1 (stereo not given) 3.3%
COc1ccc(N=Cc2cc(Cl)ccc2O)cc1Cl 40.6%
CCOc1ccc2nc(NS(=O)(=O)c3ccc4c(c3)n(C)c(=O)n4C)sc2c1 -21%
CCOc1cc(NC(=O)C2CCCO2)c(OCC)cc1NC(C)=O (stereo not given) 6.8%
CCOC(=O)c1c(C)oc2ccc(O)cc12 2.8%
C=CCc1c(OC)ccc2ccc(=O)oc12 0.3%
CCOc1cc(NC(=S)NCCCN2CCOCC2)c(OCC)cc1NC(=O)c1cccc(F)c1 49.5%
CCn1c2ccccc2c2cc(NC(=S)N3CCOCC3)ccc21 3%
CCNC(=S)Nc1ccc(S(=O)(=O)Nc2cc(C)nc(C)n2)cc1 -7.6%
CCn1c(SCC(=O)N/N=C/c2ccc(C)o2)nnc1-c1ccccc1 3.1%
COc1ccc(OC)c(NS(=O)(=O)c2cc(OC)ccc2OC)c1 2.8%
CC(C)c1ccc(CNC(=O)C(=O)Nc2nccs2)cc1 -3.8%
CCOc1cccc(N(C(=O)C2COc3ccccc3O2)C(C(=O)NC2CCCCC2)c2ccc(O)cc2)c1 (stereo not given) -4.1%
CCN(CC)c1ccc(N=Cc2ccc(N(CC)CC)cc2O)cc1 19.5%
C=CCNc1nc(N2CCOCC2)c(C#N)c2c1CN(C)CC2 37.3%
O=C(c1cc(C(=O)c2ccco2)cc(C(=O)c2ccco2)c1)c1ccco1 6.2%
O=C(C[n+]1ccccc1)N/N=C/c1cccs1 -14%
COc1ccc(CCNC(=O)CCC(=O)Nc2nnc(C(C)C)s2)cc1OC 3.2%
O=C(Cc1cccs1)Nc1ccc(S(=O)(=O)N2CCCC2)cc1 39.8%
Cc1cc(S(=O)(=O)n2cnc3ccccc32)c(C)cc1Cl -20.1%
